Consider 20 compounds from PubChem BioAssay.

Assay [1] is described as follows: antimalarial activity against Dd2 strain (AID 2302;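 active = growth inhibition above 50% at the single 2 µM test dose, taken to imply half-maximal potency below 2 µM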;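 note: 0% = DMSO untreated growth and 100% = chloroquine plus artemisinin killed control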). To be noted: P. falciparum Dd2 in RBCs, LDH growth readout, 72 h; at 2 µM; stronger effect = higher value.
Assay [2] is described as follows: human hepatoma cell viability loss – ATP luminescence, cytotoxicity control for P. falciparum antimalarial project, primary screen (AID 2303;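 active = inhibition above 50%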;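 note: 0% = DMSO wells and 100% = digitonin-killed cells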). The settings on record: HepG2 viability, 24-48 h, at 10 µM, stronger effect = higher value.
For assay [3], the target named is L-lactate dehydrogenase (Plasmodium falciparum (isolate CDC / Honduras)) (UniProt Q27743). Kind of assay: PfLDH activity inhibition – cell lysate, 3D7 strain, counter-screen for P. falciparum growth inhibition project (AID 2304).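 Note: 0% = vehicle and 100% = reference inhibitor.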 To be noted: P. falciparum 3D7 crude extract, LDH APAD/NBT absorbance; at 2 µM; stronger effect = higher value. For orientation: A counterscreen serves to expose hits that act by an unwanted route or on another target.
Chain of L-lactate dehydrogenase (Plasmodium falciparum (isolate CDC / Honduras)) (Q27743 whole entry, looked up): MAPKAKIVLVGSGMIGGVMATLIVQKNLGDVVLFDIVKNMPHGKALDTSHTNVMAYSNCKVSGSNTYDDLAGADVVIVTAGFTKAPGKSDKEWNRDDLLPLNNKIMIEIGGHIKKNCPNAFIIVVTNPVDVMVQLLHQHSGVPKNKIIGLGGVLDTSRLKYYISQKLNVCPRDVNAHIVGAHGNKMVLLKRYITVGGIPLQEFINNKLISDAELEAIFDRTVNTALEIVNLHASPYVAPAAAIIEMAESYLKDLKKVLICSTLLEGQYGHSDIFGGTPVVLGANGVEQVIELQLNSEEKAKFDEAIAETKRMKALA

A short description of assay [4]: inhibition of 3D7 malaria parasite growth – strain 3D7 (AID 2306).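 Note: 0% = DMSO wells and 100% = chloroquine plus artemisinin control wells.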 To be noted: P. falciparum 3D7 erythrocytic growth, LDH absorbance, 72 h; at 2 µM; stronger effect = higher value.
Assay [5] deals with Calcium-dependent protein kinase 1 (Plasmodium falciparum (isolate 3D7)) (UniProt P62344). Nature of the assay: PfCDPK1 kinase inhibitors, biochemical, TCAMS library (AID 1159585; cut-off not given, nearly all actives have IC50 up to about 0.98 µM;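 note: inhibitors leave more ATP so luminescence rises with inhibition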). To be noted: recombinant PfCDPK1, Kinase-Glo ATP depletion luminescence. (Kinase-Glo reads ATP consumption through a luciferase reaction.)
Chain of Calcium-dependent protein kinase 1 (Plasmodium falciparum (isolate 3D7)) (P62344 whole entry, looked up): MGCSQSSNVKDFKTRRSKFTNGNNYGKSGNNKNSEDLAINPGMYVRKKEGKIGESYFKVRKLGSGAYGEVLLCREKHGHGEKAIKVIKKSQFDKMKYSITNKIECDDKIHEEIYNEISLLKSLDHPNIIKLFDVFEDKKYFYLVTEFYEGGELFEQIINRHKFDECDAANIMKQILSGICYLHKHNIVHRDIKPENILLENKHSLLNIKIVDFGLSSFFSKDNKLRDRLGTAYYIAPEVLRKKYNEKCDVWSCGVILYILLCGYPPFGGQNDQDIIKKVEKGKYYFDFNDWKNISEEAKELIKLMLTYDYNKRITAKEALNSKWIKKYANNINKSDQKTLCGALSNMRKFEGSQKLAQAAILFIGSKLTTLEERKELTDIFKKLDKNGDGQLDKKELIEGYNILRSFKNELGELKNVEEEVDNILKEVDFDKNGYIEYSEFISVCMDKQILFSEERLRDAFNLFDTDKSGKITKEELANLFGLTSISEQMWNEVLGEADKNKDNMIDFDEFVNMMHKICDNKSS
The target of assay [6] is Plasmodium falciparum protein kinase 6 (PK6, PF3D7_1337100) (UniProt Q8IDW1). Kind of assay: PfPK6 kinase inhibitors, biochemical, TCAMS library (AID 1159586). To be noted: recombinant PfPK6, Kinase-Glo ATP depletion luminescence.
Chain of Plasmodium falciparum protein kinase 6 (PK6, PF3D7_1337100) (Q8IDW1 1-305): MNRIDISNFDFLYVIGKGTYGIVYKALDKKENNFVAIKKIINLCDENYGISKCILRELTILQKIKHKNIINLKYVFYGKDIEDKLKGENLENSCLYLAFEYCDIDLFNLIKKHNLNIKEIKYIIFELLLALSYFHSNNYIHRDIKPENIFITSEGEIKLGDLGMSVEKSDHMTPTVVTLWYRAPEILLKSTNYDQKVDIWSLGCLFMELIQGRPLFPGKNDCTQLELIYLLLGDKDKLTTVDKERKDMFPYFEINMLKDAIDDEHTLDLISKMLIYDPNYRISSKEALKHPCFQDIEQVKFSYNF
The target in assay [7] is Protein kinase 7 (PK7), Plasmodium falciparum 3D7 (PF3D7_0213400) (UniProt Q7YTF7). Nature of the assay: inhibition of Plasmodium PK7 catalytic activity – biochemical, TCAMS antimalarial set, Kinase-Glo luminescence (AID 1159587). The settings on record: recombinant PfPK7, Kinase-Glo ATP depletion luminescence.
Chain of Protein kinase 7 (PK7), Plasmodium falciparum 3D7 (PF3D7_0213400) (Q7YTF7 1-343): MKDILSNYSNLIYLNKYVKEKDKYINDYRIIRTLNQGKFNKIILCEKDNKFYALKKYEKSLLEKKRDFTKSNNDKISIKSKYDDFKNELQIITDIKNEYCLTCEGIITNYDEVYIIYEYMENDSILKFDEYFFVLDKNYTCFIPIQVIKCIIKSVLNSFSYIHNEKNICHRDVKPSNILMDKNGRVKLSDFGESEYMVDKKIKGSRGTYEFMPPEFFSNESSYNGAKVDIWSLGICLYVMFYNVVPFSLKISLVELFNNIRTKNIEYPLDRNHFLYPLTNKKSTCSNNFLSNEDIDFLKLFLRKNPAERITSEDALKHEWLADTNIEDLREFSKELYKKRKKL
For assay [8], the target named is Calcium-dependent protein kinase 4 (Plasmodium falciparum (isolate 3D7)) (UniProt Q8IBS5). Kind of assay: PfCDPK4 kinase inhibitors, biochemical, TCAMS library (AID 1159588; cut-off not given, nearly all actives have IC50 up to about 0.91 µM). The settings on record: recombinant PfCDPK4, Kinase-Glo ATP depletion luminescence.
Chain of Calcium-dependent protein kinase 4 (Plasmodium falciparum (isolate 3D7)) (Q8IBS5 whole entry, looked up): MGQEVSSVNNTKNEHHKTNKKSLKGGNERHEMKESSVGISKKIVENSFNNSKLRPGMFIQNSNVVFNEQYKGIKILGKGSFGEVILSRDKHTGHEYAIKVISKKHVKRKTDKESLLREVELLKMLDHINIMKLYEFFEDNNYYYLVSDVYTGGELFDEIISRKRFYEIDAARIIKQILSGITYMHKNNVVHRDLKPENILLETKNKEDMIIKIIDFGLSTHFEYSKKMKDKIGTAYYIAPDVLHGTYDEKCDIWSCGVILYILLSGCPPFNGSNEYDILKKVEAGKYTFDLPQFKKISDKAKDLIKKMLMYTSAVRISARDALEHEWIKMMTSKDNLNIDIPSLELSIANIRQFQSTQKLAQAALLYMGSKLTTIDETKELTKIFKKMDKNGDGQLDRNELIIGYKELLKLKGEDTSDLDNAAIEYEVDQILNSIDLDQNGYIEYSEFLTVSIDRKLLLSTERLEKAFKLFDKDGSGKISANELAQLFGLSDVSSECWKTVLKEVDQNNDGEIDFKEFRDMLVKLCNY

A number with no mark means an inactive call. For some of these results: Results with a measured potency or affinity are listed apart. Activity calls are given as the source filed them. Unless noted, the rule behind the calls is not given here.

With `O=C(Nc1cccc(-c2cccc(-c3nc4ccc(C(F)(F)F)cc4[nH]3)c2)c1)c1cnc[nH]1`, the growth inhibition is 100% (active) in assay [1] and 101% (active) in assay [4]. Moreover, the inhibition (commonly the change of the read-out against control, counted positive when it falls) in assay [2] is 14%; in assay [3], 2%. Also, the result in assay [5], in assay [6], in assay [7] and in assay [8] was inactive.

With `CN1CCN(CCCN(C(=O)Nc2cc(C(F)(F)F)cc(C(F)(F)F)c2)c2ccccc2Cc2ccccc2)CC1`, the growth inhibition in assay [1] is 92% (active); in assay [4], 89% (active). Also, the inhibition was 35% in assay [2] and 0% in assay [3]. For the same compound, the outcome in assay [5], in assay [6], in assay [7] and in assay [8] was inactive.

Turning to `CC(=O)Nc1ccc(CNCCc2ccc(NC(=O)c3cc(Cl)cc(Cl)c3)cc2)cc1`, the figures for the growth inhibition in assay [1] and in assay [4] were 31% and 102% (active), respectively. In addition, the inhibition is 10% in assay [2] and -1% in assay [3]. Moreover, the result in assay [5], in assay [6], in assay [7] and in assay [8] was inactive.

Regarding `Cc1cc(NN=Cc2ccccc2[N+](=O)[O-])c2ccc(F)cc2n1`, the growth inhibition in assay [1] is 100% (active); in assay [4], 101% (active). Besides, the inhibition is 32% in assay [2] and -4% in assay [3]. Further, the outcome in assay [5], in assay [6], in assay [7] and in assay [8] was inactive.

Consider `COc1cc2c(cc1N1C[C@@H](C)N[C@@H](C)C1)N(C(=O)c1ccc(-c3ccc(-c4ncc[nH]4)cc3C)cc1)CC2`, for which the growth inhibition in assay [1] was 58% (active); in assay [4], 98% (active). For the same compound, the inhibition in assay [2] is 7%; in assay [3], -2%. The result in assay [5], in assay [6], in assay [7] and in assay [8] was inactive.

For `COc1cccc(-c2nc3c(N4CCN(c5ccncc5)CC4)cccc3n2CC2CCCCCN2)n1` (stereo not given), the growth inhibition in assay [1] is 31%; in assay [4] it was 91% (active). For the same compound, the inhibition in assay [2] was 12%; in assay [3] it was 3%. In addition, the result in assay [5], in assay [6], in assay [7] and in assay [8] was inactive.

As to `CCN(CC)C(=O)C1CCCN(c2cc(C)nc(Nc3ccc(Cl)cc3)n2)C1` (stereo not given), the growth inhibition in assay [1] was 64% (active); in assay [4] it was 94% (active). The inhibition in assay [2] is 13%; in assay [3], 1%. Also, the outcome in assay [5], in assay [6], in assay [7] and in assay [8] was inactive.

In the case of `COc1cc(SC)ccc1C(=O)N1CC(C)CC(C)C1` (stereo not given), the growth inhibition was 66% (active) in assay [1] and 98% (active) in assay [4]. Also, the results for the inhibition in assay [2] and in assay [3] were 5% and -8%, respectively. The outcome in assay [5], in assay [6], in assay [7] and in assay [8] was inactive.

For the compound `O=C(NC(c1ccccc1)c1ccc2cccnc2c1O)c1ccccc1` (stereo not given), the growth inhibition in assay [1] was 63% (active); in assay [4] it was 94% (active). Also, the inhibition was 53% (active) in assay [2] and -4% in assay [3]. The result in assay [5], in assay [6], in assay [7] and in assay [8] was inactive.

As for `COc1ccc2ncc(F)c(CCN3C[C@H](CNCc4ccc5c(n4)NC(=O)CS5)[C@H](O)C3)c2c1`, the results for the growth inhibition in assay [1] and in assay [4] were 34% and 92% (active), respectively. For the same compound, the inhibition in assay [2] and in assay [3] was -3% throughout. The outcome in assay [5], in assay [6], in assay [7] and in assay [8] was inactive.

Consider `O=C(Nc1cccc(CN2CCCN(Cc3ccc(O)cc3)CC2)c1)c1cc(F)cc(F)c1`, for which the growth inhibition was 13% in assay [1] and 100% (active) in assay [4]. In addition, the inhibition was 15% in assay [2] and 0% in assay [3]. The result in assay [5], in assay [6], in assay [7] and in assay [8] was inactive.

On to `CC1(C)CCC(=Cc2ccc(Cl)cc2)CC1(O)Cn1ccnc1` (stereo not given), for which the growth inhibition in assay [1] was 74% (active); in assay [4], 99% (active). The figures for the inhibition in assay [2] and in assay [3] were 0% and -4%, respectively. Also, the outcome in assay [5], in assay [6], in assay [7] and in assay [8] was inactive.

Turning to `CN(C)C(=O)c1ccc(CN(Cc2cccc(OC(C)(C)C)c2)Cc2ccc3c(c2)OCCO3)cc1`, the growth inhibition in assay [1] and in assay [4] was 96% (active) each time. The results for the inhibition in assay [2] and in assay [3] were 0% and -2%, respectively. The outcome in assay [5], in assay [6], in assay [7] and in assay [8] was inactive.

In the case of `COc1ccc2nccc([C@@H](O)CN3CCC(NCc4cc5c(Cl)cc(Cl)cc5[nH]4)CC3)c2c1`, the growth inhibition in assay [1] was 86% (active); in assay [4], 101% (active). Besides, the inhibition in assay [2] was 93% (active); in assay [3] it was 4%. Besides, the outcome in assay [5], in assay [6], in assay [7] and in assay [8] was inactive.

Take `O=C(c1ccc(-c2ccc(-c3nc4ccc(C(F)(F)F)cc4[nH]3)s2)cc1)N1CCCCC1CN1CCC(O)C1` (stereo not given): the growth inhibition is 80% (active) in assay [1] and 92% (active) in assay [4]. Moreover, the values for the inhibition in assay [2] and in assay [3] were 90% (active) and 3%, respectively. Further, the outcome in assay [5], in assay [6], in assay [7] and in assay [8] was inactive.

As to `COc1ccc(CNC2CCN(C)CC2)cc1-c1ccc(S(=O)(=O)NCCc2ccccn2)s1`, the growth inhibition in assay [1] is 12%; in assay [4] it was 100% (active). The inhibition in assay [2] was 6%; in assay [3] it was 3%. The result in assay [5], in assay [6], in assay [7] and in assay [8] was inactive.

`O=C(NC1CC1)c1ccc(N2CCCC(COc3ccc4c(c3)CCCC4)C2)nc1` (stereo not given): the figures for the growth inhibition in assay [1] and in assay [4] were 65% (active) and 85% (active), respectively. The inhibition in assay [2] and in assay [3] was -5% throughout. Also, the result in assay [5], in assay [6], in assay [7] and in assay [8] was inactive.

On to `CCCCC(=O)Nc1ccc(Nc2nc(C)cc(N3CCCC3)n2)cc1`, for which the results for the growth inhibition in assay [1] and in assay [4] were 67% (active) and 101% (active), respectively. In addition, the inhibition in assay [2] was 38%; in assay [3] it was 4%. Also, the outcome in assay [5], in assay [6], in assay [7] and in assay [8] was inactive.

Regarding `O=C(Nc1cccnc1)c1cn(-c2ccccc2)nc1-c1cccs1`, the growth inhibition is 61% (active) in assay [1] and 99% (active) in assay [4]. Besides, the inhibition in assay [2] is 3%; in assay [3] it was -3%. For the same compound, the outcome in assay [5], in assay [6], in assay [7] and in assay [8] was inactive.

Consider `CCN1CCN(Cc2ccc(-c3ccc(NS(=O)(=O)c4cccc5cccnc45)cc3)cc2)CC1`, for which the growth inhibition in assay [1] was 42%; in assay [4], 90% (active). Also, the inhibition is 29% in assay [2] and -2% in assay [3]. The outcome in assay [5], in assay [6], in assay [7] and in assay [8] was inactive.
